# Measurements as given in PMC7862700, “An all-to-all approach to the identification of sequence-specific readers for epigenetic DNA modifications on cytosine”.
# Columns and labels:
# Experiment in all cases: DAPPL (digital affinity profiling via proximity ligation, sequencing); 10 mM Tris-HCl pH 7.5, 50 mM NaCl, 1 mM DTT, 4% glycerol, room temperature, 30 min; GST-TFs on glutathione beads, 16-mer random dsDNA library, 0.1% formaldehyde crosslink after washing; high values mean tight binding
# Conditions in all cases: protein: recombinant; tags: N-terminal GST; dsDNA, one strand shown
# ETV1 = ETV1 (Homo sapiens, UniProt P50549 1-477)
# Procedure, shortened: (§1)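 Sequencing on an Illumina NextSeq500 followed washing, crosslinking with 0.1% formaldehyde, proximity ligation (BsaI/T4 ligase, 1 h, 37 °C) and PCR amplification of pools that had been incubated for 30 min at room temperature with 200 nmole of a random double-stranded 16-mer DNA library in Tris/NaCl/DTT/glycerol buffer. Each pool held DNA-barcoded human transcription factors, expressed in yeast as GST fusions and captured on glutathione beads, plus a tag-only sample. Binding signal is a hexamer's read frequency for a factor divided by its frequency in the tag-only sample.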
# ERF = molecular target: T1, ERF (Homo sapiens, UniProt P50548 1-548)
# T1 sequence: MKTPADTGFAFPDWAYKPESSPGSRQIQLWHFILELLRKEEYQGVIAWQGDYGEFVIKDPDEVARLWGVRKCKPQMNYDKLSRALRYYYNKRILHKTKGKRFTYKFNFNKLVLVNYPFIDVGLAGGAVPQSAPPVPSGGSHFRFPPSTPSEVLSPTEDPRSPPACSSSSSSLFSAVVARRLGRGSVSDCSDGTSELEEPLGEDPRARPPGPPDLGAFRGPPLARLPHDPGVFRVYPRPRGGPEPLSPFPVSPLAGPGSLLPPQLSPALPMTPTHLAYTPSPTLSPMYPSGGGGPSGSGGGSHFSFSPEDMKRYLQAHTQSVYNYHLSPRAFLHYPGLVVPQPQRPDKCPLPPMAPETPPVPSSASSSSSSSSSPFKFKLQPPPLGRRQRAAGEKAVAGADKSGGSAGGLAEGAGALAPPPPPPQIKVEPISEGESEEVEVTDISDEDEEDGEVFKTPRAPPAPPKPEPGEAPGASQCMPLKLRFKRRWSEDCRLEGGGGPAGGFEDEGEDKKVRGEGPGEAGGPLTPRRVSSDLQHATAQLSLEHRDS
# Procedure, shortened: as §1
# ETV3L = molecular target: T2, ETV3L (Homo sapiens, UniProt Q6ZN32 1-361)
# T2 sequence: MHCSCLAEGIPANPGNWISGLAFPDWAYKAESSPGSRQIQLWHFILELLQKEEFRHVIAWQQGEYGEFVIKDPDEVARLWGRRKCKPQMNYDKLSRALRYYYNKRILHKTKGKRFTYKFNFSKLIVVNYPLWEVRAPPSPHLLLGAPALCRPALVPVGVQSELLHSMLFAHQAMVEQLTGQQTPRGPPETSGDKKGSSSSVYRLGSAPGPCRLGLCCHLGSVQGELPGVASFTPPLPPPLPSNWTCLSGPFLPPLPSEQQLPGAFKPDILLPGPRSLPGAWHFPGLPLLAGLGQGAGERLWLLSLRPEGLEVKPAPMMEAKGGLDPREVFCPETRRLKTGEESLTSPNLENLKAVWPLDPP
# Procedure, shortened: as §1
# ETS2 = molecular target: T3, ETS2 (Homo sapiens, UniProt P15036 1-469)
# T3 sequence: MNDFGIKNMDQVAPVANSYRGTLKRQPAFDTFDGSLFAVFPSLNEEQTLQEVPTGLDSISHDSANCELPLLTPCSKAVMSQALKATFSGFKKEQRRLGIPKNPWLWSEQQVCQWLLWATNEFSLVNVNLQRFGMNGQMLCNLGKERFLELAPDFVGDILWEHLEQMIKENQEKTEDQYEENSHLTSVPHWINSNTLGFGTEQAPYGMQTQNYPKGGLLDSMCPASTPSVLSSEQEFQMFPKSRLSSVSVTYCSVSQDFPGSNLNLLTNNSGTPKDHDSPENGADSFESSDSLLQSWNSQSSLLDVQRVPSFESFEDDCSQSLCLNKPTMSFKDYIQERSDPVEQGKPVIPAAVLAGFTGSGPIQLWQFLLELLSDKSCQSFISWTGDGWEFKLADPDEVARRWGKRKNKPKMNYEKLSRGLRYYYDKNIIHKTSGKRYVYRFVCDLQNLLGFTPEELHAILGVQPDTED
# Procedure, shortened: as §1
# SPDEF = molecular target: T4, SPDEF (Homo sapiens, UniProt O95238 1-335)
# T4 sequence: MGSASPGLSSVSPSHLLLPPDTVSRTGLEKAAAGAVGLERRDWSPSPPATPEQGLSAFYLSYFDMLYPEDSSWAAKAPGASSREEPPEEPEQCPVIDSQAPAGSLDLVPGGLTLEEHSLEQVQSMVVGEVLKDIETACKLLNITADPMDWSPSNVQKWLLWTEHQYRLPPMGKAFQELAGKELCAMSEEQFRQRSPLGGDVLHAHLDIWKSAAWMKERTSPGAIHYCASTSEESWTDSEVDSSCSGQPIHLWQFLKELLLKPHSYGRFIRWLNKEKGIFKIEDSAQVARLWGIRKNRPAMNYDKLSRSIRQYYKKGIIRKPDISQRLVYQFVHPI
# Procedure, shortened: as §1
# ETV7 = molecular target: T5, ETV7 (Homo sapiens, UniProt Q9Y603 1-341)
# T5 sequence: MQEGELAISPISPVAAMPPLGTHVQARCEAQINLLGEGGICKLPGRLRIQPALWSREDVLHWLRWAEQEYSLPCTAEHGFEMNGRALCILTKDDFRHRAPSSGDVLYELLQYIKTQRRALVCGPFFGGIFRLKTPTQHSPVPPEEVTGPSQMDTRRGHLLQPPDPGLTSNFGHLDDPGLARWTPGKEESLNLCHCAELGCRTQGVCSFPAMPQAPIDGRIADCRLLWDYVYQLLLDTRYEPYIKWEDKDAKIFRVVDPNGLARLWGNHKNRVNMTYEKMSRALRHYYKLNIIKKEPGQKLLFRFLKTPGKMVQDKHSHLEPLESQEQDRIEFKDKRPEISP
# Procedure, shortened: as §1
# ELF5 = molecular target: T6, ELF5 (Homo sapiens, UniProt Q9UKW6-2 1-255)
# T6 sequence: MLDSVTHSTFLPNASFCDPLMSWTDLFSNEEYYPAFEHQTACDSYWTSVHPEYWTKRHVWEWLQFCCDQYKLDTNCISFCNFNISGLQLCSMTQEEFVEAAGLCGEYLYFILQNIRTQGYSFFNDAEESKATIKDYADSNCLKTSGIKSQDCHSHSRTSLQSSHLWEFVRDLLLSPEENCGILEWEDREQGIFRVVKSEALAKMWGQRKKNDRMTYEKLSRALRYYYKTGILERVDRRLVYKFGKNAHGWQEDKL
# Procedure, shortened: as §1
# ETV3 = molecular target: T7, ETV3 (Homo sapiens, UniProt P41162-2 1-143)
# T7 sequence: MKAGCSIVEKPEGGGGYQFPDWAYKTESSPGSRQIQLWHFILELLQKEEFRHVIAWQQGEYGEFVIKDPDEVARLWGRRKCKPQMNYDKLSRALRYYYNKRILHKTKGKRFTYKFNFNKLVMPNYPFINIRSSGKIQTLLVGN
# Procedure, shortened: as §1
# ETV6 = ETV6 (Homo sapiens, UniProt P41212 1-452)
# Procedure, shortened: as §1
# ETV1, sequence (P50549 whole entry, the tested form may be a part): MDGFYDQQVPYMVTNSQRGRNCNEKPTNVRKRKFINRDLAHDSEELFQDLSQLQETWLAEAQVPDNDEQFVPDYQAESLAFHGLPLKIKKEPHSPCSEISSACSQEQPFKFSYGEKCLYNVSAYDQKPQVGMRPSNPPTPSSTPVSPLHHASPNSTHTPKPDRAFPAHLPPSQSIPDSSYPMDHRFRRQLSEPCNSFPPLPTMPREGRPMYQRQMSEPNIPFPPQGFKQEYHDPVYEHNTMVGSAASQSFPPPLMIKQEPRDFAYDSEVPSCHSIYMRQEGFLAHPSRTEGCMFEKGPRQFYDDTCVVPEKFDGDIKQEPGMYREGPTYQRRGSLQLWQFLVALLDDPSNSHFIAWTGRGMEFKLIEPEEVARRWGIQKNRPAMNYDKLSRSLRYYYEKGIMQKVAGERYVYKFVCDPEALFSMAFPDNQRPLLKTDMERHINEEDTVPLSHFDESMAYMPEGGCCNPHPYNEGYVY
# ETV6, sequence (P41212 whole entry): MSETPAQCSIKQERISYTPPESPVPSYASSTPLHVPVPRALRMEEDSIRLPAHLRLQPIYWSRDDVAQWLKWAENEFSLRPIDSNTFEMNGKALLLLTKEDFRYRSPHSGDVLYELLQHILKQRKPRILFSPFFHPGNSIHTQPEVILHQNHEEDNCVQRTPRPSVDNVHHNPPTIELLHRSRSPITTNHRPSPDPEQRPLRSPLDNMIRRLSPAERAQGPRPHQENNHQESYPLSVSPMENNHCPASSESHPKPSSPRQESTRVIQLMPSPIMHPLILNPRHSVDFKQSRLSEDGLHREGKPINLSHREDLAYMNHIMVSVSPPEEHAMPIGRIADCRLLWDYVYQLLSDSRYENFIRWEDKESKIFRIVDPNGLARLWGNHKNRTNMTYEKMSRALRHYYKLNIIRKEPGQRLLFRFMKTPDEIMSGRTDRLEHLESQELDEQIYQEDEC
sequence,measurement,setting,value
TTGATA,binding signal,ETV1,"1.25 fold enrichment (6-mer frequency, TF over GST control)"
same,binding signal,ERF,"1.24 fold enrichment (6-mer frequency, TF over GST control)"
same,binding signal,ETV3L,"1.27 fold enrichment (6-mer frequency, TF over GST control)"
same,binding signal,ETS2,"1.15 fold enrichment (6-mer frequency, TF over GST control)"
same,binding signal,SPDEF,"1.13 fold enrichment (6-mer frequency, TF over GST control)"
same,binding signal,ETV7,"1.23 fold enrichment (6-mer frequency, TF over GST control)"
same,binding signal,ELF5,"1.21 fold enrichment (6-mer frequency, TF over GST control)"
same,binding signal,ETV3,"1.25 fold enrichment (6-mer frequency, TF over GST control)"
same,binding signal,ETV6,"1.14 fold enrichment (6-mer frequency, TF over GST control)"
